The source made the active and inactive calls. Rule as the data show it, unless noted: active = nuclear beta-catenin stimulation mostly above about 4.2% (no sharp cut-off); inactive = mostly below about 10%.

The nature of experiment [1]: Wnt pathway potentiators raising nuclear beta-catenin – imaging, WNT3A-conditioned medium, mouse C2C12, NPC library, primary screen (AID 1117326). Also: reference of the scale not given here. Conditions: stronger effect = higher value.
The nature of experiment [2]: stimulators of insulin release from INS-1E, primary screen, cell-based, 5 mM glucose, NPC library (AID 1117329;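 active = compound raises insulin release from rat beta cells at 5 mM glucose, no numeric limit stated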; also: reference of the scale not given here). Conditions: rat INS-1E insulin secretion, at 10 µM, stronger effect = higher value.
Experiment [3] is described as follows: growth inhibition of GSK3B-pretreated HCT116 cells – cell-based, CellTiter-Glo, 0.2 to 20 µM (AID 1117336;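 active = compounds lowering colon cancer cell viability after pretreatment blocking the GSK3B kinase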). Conditions: HCT116 viability after GSK3B inhibitor, at 20 µM, stronger effect = higher value.
A short description of experiment [4]: inhibition of endothelial tube formation, primary screen, imaging, VEGF stimulated, CD31 staining, tube area, NPC library (AID 1117340;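 active = compound that reduces growth-factor-driven endothelial tube area in a mixed cell culture, no cutoff stated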). Conditions: VEGF-stimulated ADSC/ECFC co-culture, at 10 µM, stronger effect = higher value.
A short description of experiment [5]: GLP1 release stimulators, primary, NCI-H716, NPC library (AID 1117341;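 active = compound raises GLP1 secretion from the human gut endocrine cells, with no numeric limit stated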; also: reference of the scale not given here). Conditions: NCI-H716 cells, at 10 µM, stronger effect = higher value.
Experiment [6] in a line: HCT116 colon cancer cell growth inhibition, primary screen, CellTiter-Glo luminescence, NPC library (AID 1117342;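 active = compounds that lower survival of HCT116 colon cancer cells in the luminescence readout, no numeric limit stated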). Conditions: at 20 µM (top of the series).
Experiment [7] can be described thus: reduced SW480 viability measured with CellTiter-Glo, NPC library, primary (AID 1117343;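 active = compounds that lower viability of the colon cancer cells in the luminescence readout, with no numeric limit stated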). Conditions: CellTiter-Glo luminescence; at 20 µM (top of the series).
Experiment [8] is described as follows: NPC library primary testing for decreased DLD-1 cell viability via CellTiter-Glo (AID 1117346;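 active = compounds that lower survival of DLD-1 colon cancer cells in the luminescence readout, no cutoff given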). Conditions: DLD-1 viability, CellTiter-Glo luminescence; at 20 µM (top of the series).

Consider `CC1(C)S[C@@H]2[C@H](NC(=O)C(c3ccccc3)S(=O)(=O)O)C(=O)N2[C@H]1C(=O)O` (stereo partly specified), for which the nuclear beta-catenin stimulation was 1.3% (inactive) in experiment [1] (at 10 µM) and 1.4% in experiment [1] (stimulation, at 2 µM). In experiment [2], the insulin secretion stimulation is -0.05% (inactive). The viability decrease in experiment [3] was 5.8% (inactive). Besides, the tube area decrease in experiment [4] is -2.3% (inactive). Besides, the GLP1 secretion stimulation in experiment [5] was 3.6% (inactive). For the same compound, in experiment [6], the inhibition of viability is 1.3% (inactive). The viability decrease (inhibition) in experiment [7] was -0.2% (inactive); in experiment [8], -1.8% (inactive).
For `CCN(CC)CCOC(=O)C1(c2ccccc2)CCCC1`, the nuclear beta-catenin stimulation in experiment [1] (at 10 µM) was -1.2% (inactive); in experiment [1] (stimulation, at 2 µM), -0.5%. The insulin secretion stimulation in experiment [2] was 9.3% (inactive). For the same compound, the viability decrease in experiment [3] is -14.1% (inactive). The tube area decrease in experiment [4] is 22.6% (inactive). Besides, the GLP1 secretion stimulation in experiment [5] was -2.7% (inactive). Besides, in experiment [6], the inhibition of viability was 4% (inactive). For the same compound, the results for the viability decrease (inhibition) in experiment [7] and in experiment [8] were -1.9% (inactive) and -2.6% (inactive), respectively.
As for `NC(CSCC(=O)O)C(=O)O` (stereo unspecified), the nuclear beta-catenin stimulation in experiment [1] (at 10 µM) is 0.1% (inactive); in experiment [1] (stimulation, at 2 µM), 1.5%. The insulin secretion stimulation in experiment [2] was -0.7% (inactive). Also, in experiment [3], the viability decrease is -2.5% (inactive). Also, the tube area decrease in experiment [4] was 18.6% (inactive). In addition, in experiment [5], the GLP1 secretion stimulation is -2.3% (inactive). Moreover, the inhibition of viability in experiment [6] is 0.7% (inactive). Further, the viability decrease (inhibition) in experiment [7] was 0.9% (inactive); in experiment [8], -5.3% (inactive).
On to `NS(=O)(=O)c1ccc(N2CCCCS2(=O)=O)cc1`, for which the nuclear beta-catenin stimulation in experiment [1] (at 10 µM) is 0.5% (inactive); in experiment [1] (stimulation, at 2 µM) it was -0.6%. In experiment [2], the insulin secretion stimulation was -0.3% (inactive). Besides, the viability decrease in experiment [3] is -15.7% (inactive). Further, the tube area decrease in experiment [4] is 5.1% (inactive). Moreover, the GLP1 secretion stimulation in experiment [5] is -1.7% (inactive). In addition, the inhibition of viability in experiment [6] is -8.93% (inactive). The viability decrease (inhibition) is 29% (inactive) in experiment [7] and -6.9% (inactive) in experiment [8].
`COC(=O)C1=C(C)NC(C)=C(C(=O)OCC(C)=O)C1c1ccccc1[N+](=O)[O-]` (stereo unspecified): the nuclear beta-catenin stimulation in experiment [1] (at 10 µM) is 1.6% (inactive); in experiment [1] (stimulation, at 2 µM), 1.2%. The insulin secretion stimulation in experiment [2] was -0.3% (inactive). Besides, the viability decrease in experiment [3] is 25.5% (inactive). Moreover, in experiment [4], the tube area decrease was 7% (inactive). In addition, the GLP1 secretion stimulation in experiment [5] is -2.7% (inactive). For the same compound, in experiment [6], the inhibition of viability is 39.1% (inactive). Further, the viability decrease (inhibition) was 69.6% (active) in experiment [7] and 28.3% (inactive) in experiment [8].
Consider `C[C@@H](O)[C@H]1C(=O)N2C(C(=O)[O-])=C(SC3Cn4cnc[n+]4C3)[C@H](C)[C@H]12` (stereo partly specified), for which the nuclear beta-catenin stimulation in experiment [1] (at 10 µM) was -0.3% (inactive); in experiment [1] (stimulation, at 2 µM), -2.1%. Further, in experiment [2], the insulin secretion stimulation was 6.4% (inactive). Also, the viability decrease in experiment [3] is -16.5% (inactive). Moreover, in experiment [4], the tube area decrease was -9.3% (inactive). Moreover, the GLP1 secretion stimulation in experiment [5] was 0.8% (inactive). Besides, the inhibition of viability in experiment [6] was 15.4% (inactive). Also, the results for the viability decrease (inhibition) in experiment [7] and in experiment [8] were -6.5% (inactive) and 5.3% (inactive), respectively.
`CCOC(=O)c1ccc(NC(=O)CN2CCCCC2)cc1`: the nuclear beta-catenin stimulation in experiment [1] (at 10 µM) was 0.5% (inactive); in experiment [1] (stimulation, at 2 µM), -1.8%. Further, in experiment [2], the insulin secretion stimulation is 3.5% (inactive). In experiment [3], the viability decrease is 18.5% (inactive). Further, in experiment [4], the tube area decrease is 0.1% (inactive). The GLP1 secretion stimulation in experiment [5] was 0.9% (inactive). The inhibition of viability in experiment [6] was 50.7% (active). Also, the viability decrease (inhibition) in experiment [7] is 24.7% (inactive); in experiment [8], 5.8% (inactive).
Regarding `N[C@H]1CN(c2c(F)cc3c(=O)c(C(=O)O)cn(C4C[C@@H]4F)c3c2Cl)CC12CC2` (stereo partly specified), the nuclear beta-catenin stimulation in experiment [1] (at 10 µM) is 0.1% (inactive); in experiment [1] (stimulation, at 2 µM) it was 1.9%. In experiment [2], the insulin secretion stimulation is 0.95% (inactive). Further, the viability decrease in experiment [3] was 40.5% (inactive). The tube area decrease in experiment [4] was -10.7% (inactive). In addition, the GLP1 secretion stimulation in experiment [5] is -1.5% (inactive). Besides, in experiment [6], the inhibition of viability was 34.3% (inactive). For the same compound, the viability decrease (inhibition) in experiment [7] is 54.7% (active); in experiment [8] it was -9.6% (inactive).
For `CC(C)(C)c1nnc(NS(=O)(=O)c2ccc(N)cc2)s1`, the nuclear beta-catenin stimulation in experiment [1] (at 10 µM) is 0.1% (inactive); in experiment [1] (stimulation, at 2 µM), -1.2%. Also, the insulin secretion stimulation in experiment [2] is 3.45% (inactive). Also, in experiment [3], the viability decrease was 7.2% (inactive). Further, the tube area decrease in experiment [4] is -5.2% (inactive). Further, in experiment [5], the GLP1 secretion stimulation was 0.7% (inactive). Besides, the inhibition of viability in experiment [6] is -2.9% (inactive). Further, the viability decrease (inhibition) in experiment [7] was 54.4% (active); in experiment [8], -5.4% (inactive).
Consider `COC(=O)/C=C\C(=O)OC`, for which the nuclear beta-catenin stimulation in experiment [1] (at 10 µM) was 3.8% (inactive); in experiment [1] (stimulation, at 2 µM) it was 9%. Moreover, in experiment [2], the insulin secretion stimulation was 2.95% (inactive). The viability decrease in experiment [3] is 8.3% (inactive). Further, the tube area decrease in experiment [4] is 10.6% (inactive). The GLP1 secretion stimulation in experiment [5] was -1.8% (inactive). For the same compound, the inhibition of viability in experiment [6] was -5.7% (inactive). In addition, the results for the viability decrease (inhibition) in experiment [7] and in experiment [8] were 5.9% (inactive) and -5.6% (inactive), respectively.
For `C/C(=C(\CCO)SS/C(CCO)=C(\C)N(C=O)Cc1cnc(C)nc1N)N(C=O)Cc1cnc(C)nc1N`, the nuclear beta-catenin stimulation in experiment [1] (at 10 µM) is 0.2% (inactive); in experiment [1] (stimulation, at 2 µM), -0.9%. In experiment [2], the insulin secretion stimulation was 0.9% (inactive). Further, the viability decrease in experiment [3] was -14.3% (inactive). The tube area decrease in experiment [4] was -4.4% (inactive). Besides, in experiment [5], the GLP1 secretion stimulation was -0.7% (inactive). In addition, the inhibition of viability in experiment [6] was 0.6% (inactive). Moreover, the viability decrease (inhibition) in experiment [7] was -11.8% (inactive); in experiment [8], 7.4% (inactive).
In the case of `CCCCCCCCCCCCCCCC(=O)OCC(COC(=O)CCCCCCCCCCCCCCC)OC(=O)CCCCCCCCCCCCCCC`, the nuclear beta-catenin stimulation in experiment [1] (at 10 µM) was -0.4% (inactive); in experiment [1] (stimulation, at 2 µM) it was -0.6%. For the same compound, the insulin secretion stimulation in experiment [2] was 2.5% (inactive). The viability decrease in experiment [3] is -7.6% (inactive). Also, the tube area decrease in experiment [4] is -17.9% (inactive). The GLP1 secretion stimulation in experiment [5] was -5.4% (inactive). The inhibition of viability in experiment [6] was -1.3% (inactive). Further, the viability decrease (inhibition) is 2.7% (inactive) in experiment [7] and -6.5% (inactive) in experiment [8].
On to `COC(=O)C(CN)c1c[nH]c2ccc(OC)cc12` (stereo unspecified), for which the nuclear beta-catenin stimulation is -2.2% (inactive) in experiment [1] (at 10 µM) and -1% in experiment [1] (stimulation, at 2 µM). The insulin secretion stimulation in experiment [2] was 2.3% (inactive). Besides, the viability decrease in experiment [3] is -18.2% (inactive). In addition, the tube area decrease in experiment [4] was 5.7% (inactive). The GLP1 secretion stimulation in experiment [5] is 7.7% (inactive). The inhibition of viability in experiment [6] is 8.5% (inactive). Moreover, the viability decrease (inhibition) in experiment [7] was 19.4% (inactive); in experiment [8] it was 16.7% (inactive).
For `CCCCC(=O)OCC(=O)[C@H]1[C@H](C)C[C@H]2[C@@H]3C[C@H](F)C4=CC(=O)C=C[C@]4(C)[C@@]3(F)[C@@H](O)C[C@@]21C`, the nuclear beta-catenin stimulation in experiment [1] (at 10 µM) was -1.1% (inactive); in experiment [1] (stimulation, at 2 µM), -1.4%. For the same compound, in experiment [2], the insulin secretion stimulation was 13.7% (inactive). The viability decrease in experiment [3] is -7.2% (inactive). For the same compound, the tube area decrease in experiment [4] was -11.7% (inactive). In experiment [5], the GLP1 secretion stimulation was 0.8% (inactive). In addition, in experiment [6], the inhibition of viability was 17.1% (inactive). Also, the viability decrease (inhibition) is -15.9% (inactive) in experiment [7] and -9.9% (inactive) in experiment [8].

Source of the values: PubChem BioAssay.
